HttQ103 aggreg: reduces HttQ103-GFP aggregates in PC12 cells | PC12 HttQ103-GFP aggregates, Acumen cytometry, 40 h | Potency, µM (highest dose often 46.1 µM), usual class: inhibitors | 1.1% of 220,000 active; note: nearly all actives have a fitted effect of over 60% in size
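Multiplexed with ATP-based cell death, this channel scores GFP aggregates in PC12 cells expressing inducible HTTex1-Q103-GFP. Induction used 100 nM tebufenozide; compounds were tested in concentration series.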
HTT cytoprotect: Huntington cell model cytoprotection by ATP luminescence. PC12 HTT-Q103 induced, cytoprotection, ATP luminescence, 40 h. Potency, µM (highest dose often 56.4 µM), actives largely listed as activators. 0.14% of 230,000 active. AID 1471; note: nearly all actives have a fitted effect of over 45% in size
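PC12 cells stably carrying ecdysone-inducible Htt exon 1 (Q103)–GFP were induced with 100 nM tebufenozide (final) alongside library compounds in a dose series. Cytoprotection was scored as retained ATP by ATPlite luminescence.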
GoLoco inh red: blocks human Gai1 binding to RGS12 GoLoco peptide, red readout | P63096 | AID 880 | Potency, µM (highest dose often 61.6 µM), actives largely listed as inhibitors | 0.44% of 230,000 active | Gai1:RGS12 GoLoco peptide FP, rhodamine, 10 min; active = well fitted inhibition curve with a large enough effect, not every such curve was filed as active; inactive = no such curve, though single readings can be large or run the other way; note: nearly all actives have a fitted effect of over 30% in size
PNC assembly inh: perinucleolar compartment assembly inhibition; 3.1% of 140,000 active; PC3M PTB-GFP, PNC prevalence imaging, 16 h; active compounds read low; activity change (PNC), negative = inhibition, % at 10 µM; AID 2417;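 active = readout at or below -70, meaning at least 70% loss of cells showing the perinucleolar compartment, a nuclear body marking cancer cells; inconclusive = readout between -30 and a set limit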
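Read-out is percentage of cells bearing a perinucleolar compartment, from automated 20x imaging of fixed, Hoechst-stained PC3M PTB-GFP cells. Cells were seeded 4 h, then exposed 16 h to compound (23 nl of library stock) in duplicate plates.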
ALDH1A1 block: blocks purified human ALDH1A1 activity. P00352. Purified ALDH1A1, NADH fluorescence, propionaldehyde substrate. Potency, µM (series often up to 75.3 µM), usual class: inhibitors. 7.3% of 220,000 active. AID 1030; active = well fitted inhibition curve with a large enough effect, not every such curve was filed as active; inconclusive = small, poorly fitted or top-dose-only effect, or another doubt; inactive = no such curve, though single readings can be large or run the other way
Target sequence (P00352 whole entry, looked up): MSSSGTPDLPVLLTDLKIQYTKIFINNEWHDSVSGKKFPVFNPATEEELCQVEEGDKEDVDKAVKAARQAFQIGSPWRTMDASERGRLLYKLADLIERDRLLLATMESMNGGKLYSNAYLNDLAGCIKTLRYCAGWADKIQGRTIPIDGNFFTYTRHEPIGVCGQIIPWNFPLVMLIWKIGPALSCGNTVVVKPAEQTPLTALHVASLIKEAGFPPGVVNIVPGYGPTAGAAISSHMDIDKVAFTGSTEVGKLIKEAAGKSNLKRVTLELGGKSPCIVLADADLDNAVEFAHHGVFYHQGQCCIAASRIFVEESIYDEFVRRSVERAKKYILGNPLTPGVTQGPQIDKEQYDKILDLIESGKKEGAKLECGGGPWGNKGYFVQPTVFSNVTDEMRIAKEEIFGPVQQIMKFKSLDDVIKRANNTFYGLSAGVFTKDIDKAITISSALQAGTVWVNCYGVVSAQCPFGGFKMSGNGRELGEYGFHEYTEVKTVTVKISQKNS
HPGD inh: inhibitors of human 15-hydroxyprostaglandin dehydrogenase (HPGD). 4.3% of 150,000 active. AID 894. P15428. purified HPGD, NADH fluorescence kinetic, PGE2 substrate. Potency, µM, actives largely listed as inhibitors; active = well fitted inhibition curve with a large enough effect, not every such curve was filed as active; inconclusive = small, poorly fitted or top-dose-only effect, or another doubt; inactive = no such curve, though single readings can be large or run the other way
Target sequence (P15428 whole entry, looked up): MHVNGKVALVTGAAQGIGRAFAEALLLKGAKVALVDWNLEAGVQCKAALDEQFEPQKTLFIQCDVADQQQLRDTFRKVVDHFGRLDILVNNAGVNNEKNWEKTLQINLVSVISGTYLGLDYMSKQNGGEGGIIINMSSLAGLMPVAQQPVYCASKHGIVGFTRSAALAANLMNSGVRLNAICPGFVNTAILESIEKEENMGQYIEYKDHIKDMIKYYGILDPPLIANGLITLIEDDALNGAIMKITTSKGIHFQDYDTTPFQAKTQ
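NADH formation kinetics: reaction with 30 uM PGE2 and 1 mM NAD+ (final), 20 nM enzyme, Tris-HCl pH 8 with Tween 20, after 15 min compound preincubation at room temperature. Fluorescence change, last versus first of five reads.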
Of the large screens only hits and unclear results are named; the others gave an inactive call. Most compounds without a hit are left out; they make up all but 11% or so of the library. Unless noted, calls come from the whole dose curve; as a rule, active = well fitted curve in the direction sought with a large enough effect; inconclusive = small, poorly fitted or top-dose-only effect, or another doubt; inactive = no such curve, though single readings can be large; an effect the other way counts as inactive or inconclusive.

OC(COCc1ccc(Cl)cc1)CN1CCN(CC(O)COCc2ccc(Cl)cc2)CC1 (configuration not stated)	HttQ103 aggreg 4µM, PNC assembly inh inconclusive
COC(=O)C1=C(C(=O)OC)[C@@H]2Nc3ccccc3[C@@]23C[C@@H](C(=O)OC)N(C(=O)C2CCC2)C3=N1	none (no result: HttQ103 aggreg, PNC assembly inh)
COc1cc(C(c2sc3nc(C)nn3c2O)N2CCC3(CC2)OCCO3)cc(OC)c1OC (configuration not stated)	ALDH1A1 block 18µM
COc1ccc(S(=O)(=O)N(C)CC(=O)Nc2c(F)cccc2F)cc1	PNC assembly inh -102.6, ALDH1A1 block inconclusive
O=S(=O)(Nc1nc2ccccc2nc1Cl)c1ccc(Br)cc1	HttQ103 aggreg 10µM, ALDH1A1 block inconclusive (no result: PNC assembly inh, HPGD inh)
CC1CCCC(C)N1C(=O)CSCc1ccc(Cl)cc1 (configuration not stated)	ALDH1A1 block 22.4µM
COc1ccc(NC(=O)N2CCC3(CC2)CCN(C(=O)c2cc(C(F)(F)F)cc(C(F)(F)F)c2)CC3)cc1	HTT cytoprotect inconclusive (no result: HttQ103 aggreg, PNC assembly inh)
CCOC(=O)c1ccccc1N/C=C/C(=O)c1cccs1	ALDH1A1 block inconclusive (no result: GoLoco inh red, HPGD inh)
N#C/C(=C(\O)c1ccco1)c1ccccn1	ALDH1A1 block 25µM
CC(C)(C)c1ccc(S(=O)(=O)Nc2ccccn2)cc1	ALDH1A1 block 31.6µM (no result: HttQ103 aggreg, HTT cytoprotect, PNC assembly inh, HPGD inh)
O=C(COC(=O)Cn1cnc2ccccc21)Nc1cccc(S(=O)(=O)N2CCOCC2)c1	ALDH1A1 block inconclusive (no result: PNC assembly inh, HPGD inh)
Fc1ccc(OCc2nnc(SCCN3CCOCC3)o2)cc1	HPGD inh 22µM
c1ccc(Cc2nnc3sc(-c4ccco4)nn23)cc1	ALDH1A1 block inconclusive
COCCN(CCOC)c1nc(C)nc2c1nc(-c1ccccc1)n2CC1CCN(C)CC1	ALDH1A1 block inconclusive, HPGD inh inconclusive (no result: HttQ103 aggreg, PNC assembly inh)
CCOC(=O)COn1c(=O)c(-c2ccc(OC)c(OC)c2)[n+]([O-])c2ccccc21	ALDH1A1 block 35µM
COC(OC)[C@@H](C)[C@H](OC)[C@@H](C)[C@H](OC)c1ccccc1	none (no result: HttQ103 aggreg, GoLoco inh red, PNC assembly inh, HPGD inh)
COc1cc(C(=O)O/N=C2\C=CC(=O)C(C)=C2)cc(OC)c1OC	HttQ103 aggreg 11µM, ALDH1A1 block 14µM
CCN1C(=O)/C(=C\N(C)C)S/C1=N\S(=O)(=O)c1ccc(C)cc1	ALDH1A1 block inconclusive (no result: PNC assembly inh, HPGD inh)
Cc1nn2c(COc3ccc(NC(=O)C(C)C)cc3)nnc2c2ccccc12	none (no result: PNC assembly inh, HPGD inh)
COCCCN1CN(S(=O)(=O)c2ccc(Cl)cc2)c2nc3ccccc3nc21	ALDH1A1 block inconclusive
C[C@H]1C2=C3C(CC[C@H]4C(OCc5ccc(F)cc5C(F)(F)F)OC[C@](C)([C@@H]34)N(C(=O)OC(C)(C)C)C2)C(CO)C1CO (some centres not stated)	none (no result: HttQ103 aggreg, PNC assembly inh)
O=C(Cn1ncc2c(=O)oc3ccccc3c21)NCC1CCCO1 (configuration not stated)	PNC assembly inh -119
CC(=O)c1c(C)[nH]c(C(=O)OCCCCN2C(=O)c3ccccc3C2=O)c1C	HttQ103 aggreg 2.8µM, ALDH1A1 block inconclusive
CCCCOc1ccc(-n2nc(C)cc2C)nn1	PNC assembly inh inconclusive
O=C(c1ccc(S(=O)(=O)N2CCCCC2)cc1)N1CCc2ccccc2C1	ALDH1A1 block inconclusive (no result: PNC assembly inh, HPGD inh)
COc1ccc(CN(C(=O)c2snc(C(N)=O)c2N)C(C(=O)NC(C)(C)C)c2ccco2)cc1 (configuration not stated)	PNC assembly inh -101, ALDH1A1 block inconclusive
CN(Cc1ccccc1)C(=O)CCCn1c(=O)[nH]c2cc(Cl)ccc2c1=O	HPGD inh 25.1µM
Cc1noc(C)c1C(=O)N1CCC[C@@]2(CCN(Cc3ccc(C#N)cc3)C2)C1	none (no result: HttQ103 aggreg, PNC assembly inh)
CCc1ccccc1N(CC)C(=O)CCc1nc(-c2ccc(C)cc2)no1	HttQ103 aggreg 10µM, HPGD inh 25.1µM
COc1ccc(-c2nn(CCC(=O)O)cc2/C=C2\SC(N)=NC2=O)cc1	HPGD inh 11µM
CC(C)C(=O)NC(=S)Nc1ccc(CN2CCOCC2)cc1	none (no result: PNC assembly inh, HPGD inh)
CCCCCCN1C2=NCCN2c2ccccc21	PNC assembly inh -107
CCN(CC)C(=O)CSc1nc2c(sc(=S)n2CC)c(=O)n1-c1ccccc1	PNC assembly inh inconclusive, ALDH1A1 block inconclusive
CC1=C(C(=O)OCCc2ccccc2)C(c2ccsc2)NC(=O)N1C (configuration not stated)	PNC assembly inh inconclusive (no result: HTT cytoprotect)
Cc1ccc(S(=O)(=O)Nc2ccc(O)c3ncccc23)cc1	HttQ103 aggreg inconclusive, ALDH1A1 block 1.3µM (no result: PNC assembly inh, HPGD inh)
Cc1ccc(CCNC(=O)C2CCC(CNc3c(N4CCCC4)c(=O)c3=O)CC2)cc1 (configuration not stated)	HPGD inh 25.1µM
CC(C)[C@@H](CC(=O)N[C@@H]1CCNC[C@H]1C(=O)N[C@H](CC(=O)N[C@@H](CCC(=O)O)CC(=O)O)Cc1c[nH]c2ccccc12)NC(=O)C[C@H](Cc1ccccc1)NC(=O)[C@@H]1CCCC[C@H]1N	none (no result: HttQ103 aggreg, PNC assembly inh)
Cc1ccc(NC(=S)N(CCCN2CCC(C)CC2)Cc2ccco2)cc1C	HTT cytoprotect inconclusive (no result: PNC assembly inh, HPGD inh)
c1cncc(-c2nccc(NCc3cccs3)n2)c1	ALDH1A1 block 11µM (no result: HttQ103 aggreg, PNC assembly inh, HPGD inh)
CNC(=S)N1N=C(c2ccc(Br)cc2)CC1c1ccc(Br)cc1 (configuration not stated)	PNC assembly inh inconclusive
CCOc1ccc(C(=O)Nc2ccccc2NC(C)=O)cc1OCC	none (no result: HTT cytoprotect, PNC assembly inh, HPGD inh)
O=C(NC1CCS(=O)(=O)C1)C1C2CC3CC(C2)CC1C3 (configuration not stated)	none (no result: PNC assembly inh, HPGD inh)
CCOc1ccccc1Nc1ccc(N)cc1S(=O)(=O)O	none (no result: HttQ103 aggreg, PNC assembly inh)
COc1ccc(C(=O)Nc2nc3cc4c(cc3s2)OCCO4)c(OC)c1	none (no result: PNC assembly inh, ALDH1A1 block, HPGD inh)
Cc1ccc(C(=O)O/N=C2\CCSc3ccc(C)cc32)cc1	PNC assembly inh inconclusive
CCN1C/C(=C/c2cccc([N+](=O)[O-])c2)C(=O)/C(=C/c2cccc([N+](=O)[O-])c2)C1	HttQ103 aggreg inconclusive, PNC assembly inh -123.3, ALDH1A1 block inconclusive
CC(C)Nc1nnc(SCC(=O)Nc2ccc3c(c2)C(=O)c2ccccc2C3=O)s1	HttQ103 aggreg inconclusive, PNC assembly inh inconclusive, ALDH1A1 block 7.9µM (no result: HTT cytoprotect)
COC(=O)Nc1ccc(Oc2ccccc2)cc1	PNC assembly inh -93, HPGD inh inconclusive
CC1CCCN(c2nc3c(c(=O)n(C)c(=O)n3C)n2CCSc2nc3ccccc3s2)C1 (configuration not stated)	HttQ103 aggreg inconclusive, ALDH1A1 block 14µM
Cc1ccccc1S(=O)(=O)c1c(C)cc(C)n(C)c1=O	none (no result: PNC assembly inh, HPGD inh)
CCN(CC)C(=O)Oc1ccc2c(=O)c(-c3ccc(OC)cc3)c(C)oc2c1	PNC assembly inh inconclusive, ALDH1A1 block 14µM
Brc1ccc(C2=CC(c3cccs3)n3ncnc3N2)cc1 (configuration not stated)	HttQ103 aggreg inconclusive, ALDH1A1 block inconclusive
CCn1cnc2scc(-c3ccccc3)c2c1=O	PNC assembly inh -107
CC(=O)OCC1OC(c2cc(C)cc(C)c2)C=CC1OC(C)=O (configuration not stated)	none (no result: HttQ103 aggreg, GoLoco inh red, PNC assembly inh, HPGD inh)
Cn1c(=O)c2c(nc(Oc3ccc4ccccc4c3)n2C)n(C)c1=O	HttQ103 aggreg 1.4µM, ALDH1A1 block inconclusive

Screens as filed in PubChem.
